Most compounds without a hit are left out; they make up all but 27% or so of the library.
CYP2C19 act: increases human CYP2C19 enzyme activity | recombinant CYP2C19, luciferin-H EGE luminescence; active compounds read high; 0 = fully inhibited enzyme, 1 = untreated enzyme | activation factor at 5 µM | 96,000 tested, under 10 active | AID 1025;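 active = activation factor of at least 2 at 5 µM in the primary screen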;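 also: 0 = wells with 2.5 mM tranylcypromine and 1 = vehicle-only wells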
Target sequence (P33261 whole entry, looked up): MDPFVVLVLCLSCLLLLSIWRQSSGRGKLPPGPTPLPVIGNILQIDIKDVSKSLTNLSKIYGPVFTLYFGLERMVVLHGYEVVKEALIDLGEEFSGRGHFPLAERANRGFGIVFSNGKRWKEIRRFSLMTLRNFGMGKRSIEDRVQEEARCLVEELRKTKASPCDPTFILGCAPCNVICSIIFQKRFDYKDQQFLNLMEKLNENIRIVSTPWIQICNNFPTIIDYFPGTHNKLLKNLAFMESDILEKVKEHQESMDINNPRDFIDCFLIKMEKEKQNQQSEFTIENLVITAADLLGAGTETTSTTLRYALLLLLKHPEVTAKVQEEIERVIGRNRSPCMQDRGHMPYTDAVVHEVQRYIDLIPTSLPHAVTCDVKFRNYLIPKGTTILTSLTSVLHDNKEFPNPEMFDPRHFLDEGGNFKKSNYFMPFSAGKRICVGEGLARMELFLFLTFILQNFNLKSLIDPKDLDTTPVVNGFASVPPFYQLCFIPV
CYP2C9 activ: CYP2C9 (human) activation; AID 1024; recombinant CYP2C9, luciferin-H conversion, luminescence; active compounds read high; factor 1 = untreated enzyme, 0 = blocked; 96,000 compounds, 1.4% hits; activation factor at 5 µM; P11712;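 active = activation factor of 2 or more for CYP2C9 at a 5 µM dose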;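 also: 0 = sulfaphenazole-blocked wells and 1 = vehicle-only wells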
PTK2B oligo ant: blocks oligomerization of human Pyk2 in cells | z-score (the deposit names both 25 µM and 10 µM) | 99,000 compounds, 0.83% hits | Q293 cells, Pyk2 FERM NanoBiT luminescence; active compounds read low | Q14289;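 active = Z-score of -3 or lower, scaled per plate to the spread of control and sample wells; inactive = z-score above -3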;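 also: negative z-score means lost luminescence so less FERM oligomerization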
Cav3 T inh: human Cav3.2 channel inhibition, primary screen | Cav3.2-expressing cells, Fluo-4 calcium fluorescence FDSS; active compounds read low | B-score at 10 µM | 100,000 compounds, 4% hits;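 active = single-dose well whose peak fluorescence ratio is a statistical outlier from its plate by either plate-standardised score or position-corrected B-score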
CYP2C9 inhib: inhibitors of human CYP2C9; P11712; CYP2C9 Supersomes, luciferin-H conversion, luminescence; inhibition, % at 5 µM; 96,000 compounds, 20% hits;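 active = blocking of liver enzyme CYP2C9 beyond about 50% at 5 µM, limit read from the data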
CYP2C19 inh: blocks human cytochrome P450 2C19. 96,000 compounds, 21% hits. inhibition, % at 5 µM. P33261. CYP2C19 Supersomes, luciferin-H EGE luminescence, 30 min;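 active = CYP2C19 inhibition above a set limit at 5 µM in the primary screen, cut at about 50% in these data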;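 also: plate controls were negative control wells for no effect and 2.5 mM tranylcypromine positive control for full effect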
* hit, by the source's call; . = no result given.

SMILES | CYP2C19 act | CYP2C9 activ | PTK2B oligo ant | Cav3 T inh | CYP2C9 inhib | CYP2C19 inh
CCSc1nnc(NC(=O)c2cccs2)s1 | 0.9 | 0.7 | -0.24 | 1.06 | 29.4 | 8.5
O=C(CN1CCc2ccccc2C1)NCc1ccco1 | 0.1 | 0.6 | -0.04 | 0.295 | 35.2 | 92.7*
COc1ccc(S(=O)(=O)Nc2cc(C)on2)cc1OC | . | . | -0.02 | -1.45 | . | .
N/C(=N\OC(=O)Cc1ccc(Cl)cc1)c1cccnc1 | 1 | 1.1 | 0.03 | 0.626 | -11.7 | -3.9
COc1ccccc1CNC(=O)C(C)NS(=O)(=O)c1ccc(Br)cc1 (stereo not drawn) | . | . | 1.64 | 0.0493 | . | .
Cc1nc(Cc2nnc(SCc3nc(N)nc(Nc4ccccc4C)n3)o2)cs1 | 0.7 | 0.5 | 0.11 | 0.273 | 51.3* | 30.2
COc1ccc(C(=O)N2CCC(=O)N(C(CO)Cc3ccccc3)CC2)cc1 (stereo not drawn) | . | . | . | 0.0717 | . | .
CCOc1cccc(C(=O)N2CCCCC2c2cccnc2)c1 (stereo not drawn) | 0.6 | 2.1* | -1.54 | -0.0338 | -107.6 | 42.9
O=C(CN1CCC(n2nnc3cc(F)ccc32)CC1)NC1CCCCC1 | 0.4 | 0.4 | 0.19 | 3.12 | 60.1* | 58.3*
O=C(c1cnn2cccnc12)N1CCN(c2ccccc2)CC1 | 0.1 | 1.3 | 1.29 | 0.515 | -25.8 | 86.7*
COc1ccc(C(=O)Cn2nnc(-c3ccccc3NC(=O)c3ccco3)n2)cc1 | 0.9 | 0.8 | -0.28 | 0.3 | 16.6 | 9.9
N/C(=N\OS(=O)(=O)c1ccc(Cl)cc1)c1ccncc1 | 0.3 | 0.2 | 0 | 0.261 | 80.8* | 68.2*
CCOC(=O)C1=C(C)NC(=O)C(C(N)=O)C1c1ccccc1 (stereo not drawn) | 0.9 | 0.9 | 0.72 | -0.00674 | 11.0 | 8.1
COc1ccccc1OCC(=O)Nc1ccccc1C(=O)NCc1ccco1 | . | . | -0.21 | -0.334 | . | .
Cc1cc(=O)n(C)c(=O)n1CC(=O)N1CCCCCC1 | 1.1 | 1.1 | 0 | 0.071 | -8.5 | -15.0
CC(C)Nc1nnc(SCC(=O)Nc2ccc(F)cc2)s1 | 0.1 | 0.3 | -0.11 | -0.232 | 70.0* | 90.6*
O=C(CN(C1CC1)S(=O)(=O)c1ccc(S(=O)(=O)NC2CCCCC2)cc1)Nc1ccccc1 | 0 | 0 | -1.69 | -11.7* | 95.6* | 97.2*
C=CC(=C)CC(NC)c1ccccc1 (stereo not drawn) | 1 | 1.1 | -0.89 | -0.263 | -10.5 | -0.9
Cn1cc(/C(Cc2ccccc2)=N\O)c2ccccc21 | 0.4 | 0.9 | -2.13 | -1.11 | 10.5 | 58.6*
O=C(Nc1cc(Sc2ccccn2)cc([N+](=O)[O-])c1)c1ccc([N+](=O)[O-])cc1 | 0.9 | 0.9 | -1.66 | . | 13.1 | 6.9
CCOc1ccccc1N1CSC2=C(C#N)C(c3c(OC)ccc4ccccc34)CC(=O)N2C1 (stereo not drawn) | 0.2 | 0 | . | -2.07 | 99.9* | 75.1*
CCOc1ccc(NS(=O)(=O)c2cc(OC)ccc2OC)cc1 | 0.5 | 0.2 | -1.44 | -0.277 | 79.1* | 49.2
CC(C)OC(=O)CN1C(=O)C(C)(C)Oc2ccc(C(=O)NC(C)(C)C)cc21 | 0.6 | 0.3 | -0.56 | 0.27 | 73.4* | 36.3
COc1ccccc1C1CC(c2cccs2)=Nc2ccccc2S1 (stereo not drawn) | 0.1 | 0.2 | -0.71 | -3.62 | 80.5* | 89.9*
Cc1ccc(N)c(C(O)(C(F)(F)F)C(F)(F)F)c1 | 0.2 | 0.4 | . | -0.327 | 58.1* | 82.2*
SMILES | CYP2C19 act | CYP2C9 activ | PTK2B oligo ant | Cav3 T inh | CYP2C9 inhib | CYP2C19 inh
O=C(Nc1ccncc1)c1ccccc1F | 0.4 | 0.6 | -0.41 | -0.0345 | 44.6 | 64.3*
CC(=O)c1cccc(NC(=O)N2CCCC2C(=O)Nc2ccccc2C)c1 (stereo not drawn) | 1 | 0.4 | -0.14 | -0.115 | 55.7* | 4.3
COc1ccc(NC(=O)NC(C)c2ccncc2)cc1OC (stereo not drawn) | 0.8 | 0.4 | 0.59 | 1.37 | 59.5* | 20.8
Cc1ccc(C2C(C#N)=C(N)Oc3c2oc(CO)cc3=O)o1 (stereo not drawn) | 1.1 | 1 | -0.26 | 1.01 | -3.1 | -13.2
COc1cc(C(=S)N2CCOCC2)cc(OC)c1OS(=O)(=O)c1ccc(NC(C)=O)cc1 | 0.4 | 0.6 | -0.3 | 0.993 | 36.5 | 57.5*
N#Cc1c2n(c3c(=O)n(Cc4ccccc4Cl)cnc13)CCCC2 | 0 | 0.1 | -2.92 | 0.983 | 91.7* | 99.2*
O=C(NCc1cccnc1)c1ccc(Cl)cc1[N+](=O)[O-] | 0.6 | 0.9 | -0.4 | -0.462 | 9.2 | 44.2
Cc1cc(C)n(C(=O)c2cc3ccccc3c(=O)o2)n1 | 1 | 1.4 | 2.36 | -0.0148 | -44.8 | -4.5
CCC(C)NC(=O)C1CCN(S(=O)(=O)c2ccc(OC)cc2)CC1 (stereo not drawn) | 0.8 | 1.1 | 1.83 | 0.236 | -14.2 | 19.4
CCCc1nc2c(nnn2Cc2ccccc2F)c(=O)[nH]1 | 0.1 | 1.5 | -1.27 | 0.179 | -52.5 | 89.2*
N#Cc1c(C(F)(F)F)cc(C2CC2)[nH]c1=O | 1 | 1.1 | . | -0.678 | -14.0 | -1.2
COc1ccc(N(CC(=O)Nc2cc(C(=O)O)ccc2C)S(=O)(=O)c2c(C)noc2C)cc1 | 0.9 | 1 | -0.6 | 1 | -3.8 | 13.7
Cc1cc2nc(-c3ccc(SCC(=O)Nc4ccc5c(c4)OCCO5)nc3)[nH]c2cc1C | 0.7 | 0.2 | -2.26 | -0.844 | 77.5* | 31.1
CC(=O)NC1=NN(C(C)=O)C(c2sccc2C)S1 (stereo not drawn) | 0.7 | 0.8 | -0.2 | -0.373 | 21.2 | 34.4
O=C(CC12CC3CC(CC(C3)C1)C2)Nc1cccc2ncccc12 | 0.5 | 0.7 | 1.01 | 0.224 | 27.2 | 50.6*
CCOc1cc(-c2c(C)c(C)nc(N)c2C#N)ccc1O | . | . | 0.14 | -0.0777 | . | .
Cc1cccc2sc(NC(=O)CN(C)S(=O)(=O)c3cccs3)nc12 | 0.1 | 0.4 | -1.11 | -5 | 58.9* | 94.2*
Cc1cc(C)c(S(C)(=O)=O)c(S(=O)(=O)c2ccc(Cl)cc2)n1 | 0.7 | 0.6 | -0.84 | 0.661 | 36.9 | 28.8
O=C(NC1CCCCCC1)c1ccc(S(=O)(=O)NCc2ccco2)cc1 | 1 | 0.9 | -0.26 | -1.71 | 10.0 | -1.9
COc1ccc(CCN2C(=O)c3[nH]nc(-c4ccccc4O)c3C2c2cccc(O)c2)cc1OC (stereo not drawn) | 0.1 | 0 | -3.78* | -3.26 | 98.1* | 92.8*
O=C(CCS(=O)(=O)c1ccc(Br)s1)NC1CCCC1 | 1 | 1.2 | 0.5 | 1.02 | -21.5 | 0.8
Cc1csc2ncc(C(=O)NC(C)c3ccccc3)c(=O)n12 (stereo not drawn) | 0.5 | 1.4 | . | -0.308 | -36.2 | 48.3
CCCCOc1ccc(OC(=O)c2cccnc2)cc1 | 0.9 | 0.6 | -0.39 | 0.0825 | 39.4 | 13.5
CCOc1ccc(N2C(=O)CC(SC(=NC)Nc3ccc(F)cc3)C2=O)cc1 (stereo not drawn) | . | . | -2.2 | -2.51 | . | .
COc1cccc(CNC2CCCC2)c1 | 0.9 | 1.1 | 1.52 | 0.194 | -12.1 | 14.5
COC(=O)COn1c(SCC(=O)OC)nc2ccccc2c1=O | 0.7 | 0.7 | 0.46 | 1.12 | 27.6 | 31.5
Cc1nn(-c2ccccc2)c2[nH]c(=O)c(CNCCN3CCOCC3)cc12 | 1 | 1 | 0 | 0.356 | -0.2 | -4.1

Screening data deposited in PubChem by several laboratories.
